Results reported in PubChem BioAssay (NCI).
Compounds without any hit were thinned out: in the full panel of roughly 83,000, 20% have a hit.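 Percent growth is the endpoint: 0 to 100 indicates growth inhibition (40 means 60% inhibition), 0 means no net growth, and negative values indicate cell death.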 A number with no mark means an inactive call. Active and inactive are the calls of the source. The calls were made as follows: active = growth percent below 10; inactive = the rest.

Key:
Test in all cases: NCI-60 one-dose screen, 48 h (100 = growth as untreated, 0 = no growth, -100 = all killed)
SK-MEL-2 melanoma = details: 10 µM unless noted
EKVX NSCLC = details: 10 µM unless noted
SN12C renal = details: 10 µM unless noted
UO-31 renal = details: 10 µM unless noted
TK-10 renal = details: 10 µM unless noted
ACHN renal = details: 10 µM unless noted
CAKI-1 renal = details: 10 µM unless noted
A498 renal = details: 10 µM
HL-60(TB) leukemia = details: 10 µM unless noted
CCRF-CEM leukemia = details: 10 µM unless noted

Compound `O=C1C(Cl)=C(N2CCOCC2)C(=O)c2ccccc21` has a growth (SK-MEL-2 melanoma) of 119%, a growth (EKVX NSCLC) of 96.9% and a growth (SN12C renal) of 105%. It also gave a growth (UO-31 renal) of 51.8%, a growth (TK-10 renal) of 127% and a growth (ACHN renal) of 78.4%. The growth (CAKI-1 renal) was 6.93% (active), the growth (A498 renal) was 93.8% and the growth (HL-60(TB) leukemia) was -36.6% (active). For the same compound, the growth (CCRF-CEM leukemia) was -27.6% (active).

`Fc1ccc(C2=CCNCC2)cc1` showed a growth (SK-MEL-2 melanoma) of 109%, a growth (EKVX NSCLC) of 86.2% and a growth (SN12C renal) of 73%. For the same compound, the growth (UO-31 renal) was 84.7%, the growth (TK-10 renal) was 86.5% and the growth (ACHN renal) was 108%. For the same compound, the growth (CAKI-1 renal) was 79.5%, the growth (A498 renal) was 87.8% and the growth (CCRF-CEM leukemia) was 118%.

For `C[N+](C)(C)Cc1cc(Cl)ccc1O`, the growth (SK-MEL-2 melanoma) was 99.7%, the growth (EKVX NSCLC) was 115% and the growth (SN12C renal) was 106%. It also gave a growth (UO-31 renal) of 90.8%, a growth (TK-10 renal) of 110% and a growth (ACHN renal) of 95.9%. The growth (CAKI-1 renal) was 106%, the growth (A498 renal) was 90.1% and the growth (HL-60(TB) leukemia) was 87.4%. For the same compound, the growth (CCRF-CEM leukemia) was 8.41% (active).

`COc1ccc(N(CC(=O)NCCC[Te]c2ccccc2)C(=O)CNC(=O)OC(C)(C)C)cc1` was tested, and the growth (SK-MEL-2 melanoma) was 80%, the growth (EKVX NSCLC) was -5.01% (active) and the growth (SN12C renal) was 18.7%. The growth (UO-31 renal) was -3.8% (active), the growth (TK-10 renal) was 76.1% and the growth (ACHN renal) was 83.9%. The growth (CAKI-1 renal) was 70.4%, the growth (A498 renal) was -16% (active) and the growth (HL-60(TB) leukemia) was 3.6% (active). It also gave a growth (CCRF-CEM leukemia) of 14%.

`O=C(N/N=C\c1ccc(N(CCCl)CCCl)cc1)c1cccc([N+](=O)[O-])c1` showed a growth (SK-MEL-2 melanoma) of 101%, a growth (EKVX NSCLC) of 88.6% and a growth (SN12C renal) of 88.9%. It also gave a growth (UO-31 renal) of 90.6%, a growth (TK-10 renal) of 99.2% and a growth (ACHN renal) of 94.4%. For the same compound, the growth (CAKI-1 renal) was 89.3%, the growth (A498 renal) was 118% and the growth (CCRF-CEM leukemia) was 82.5%.

`N#CC1(C#N)C(c2ccc(N(CCCl)CCCl)cc2)OC23CCCCC2C1(C#N)C(=N)O3` (centres undefined) gave a growth (SK-MEL-2 melanoma) of 122%, a growth (EKVX NSCLC) of 108% and a growth (SN12C renal) of 69.1%. It also gave a growth (UO-31 renal) of 72.1%, a growth (TK-10 renal) of 91.9% and a growth (ACHN renal) of 50.2%. For the same compound, the growth (CAKI-1 renal) was 55.8%, the growth (A498 renal) was 56.6% and the growth (CCRF-CEM leukemia) was 77%.

`O=C1OCC2=C1C(c1ccccc1)c1cc3c(cc1N2)OCO3` (centres undefined) was tested, and the growth (SK-MEL-2 melanoma) was 15.6%, the growth (EKVX NSCLC) was 48% and the growth (SN12C renal) was 21.5%. It also gave a growth (UO-31 renal) of 45.6%, a growth (TK-10 renal) of 56.9% and a growth (ACHN renal) of 27.1%. For the same compound, the growth (CAKI-1 renal) was 38.8%, the growth (A498 renal) was -6.52% (active) and the growth (HL-60(TB) leukemia) was 2.29% (active). The growth (CCRF-CEM leukemia) was 11.6%.

With `Cc1ccc(N2COOC3(OOC2)C2CC4CC(C2)CC3C4)cc1` the growth (SK-MEL-2 melanoma) was 104%, the growth (EKVX NSCLC) was 93% and the growth (SN12C renal) was 106%. The growth (UO-31 renal) was 20.7%, the growth (TK-10 renal) was 98.7% and the growth (ACHN renal) was 97.7%. The growth (CAKI-1 renal) was 53.7%, the growth (A498 renal) was 88.4% and the growth (HL-60(TB) leukemia) was 66.6%. It also gave a growth (CCRF-CEM leukemia) of 107%.

Work on `CN1CC(CNC(=O)OCc2ccccc2)CC2c3cccc4c3c(cn4C)CC21` (centres undefined) yielded a growth (SK-MEL-2 melanoma) of 47.2%, a growth (EKVX NSCLC) of 71.8% and a growth (SN12C renal) of 45%. For the same compound, the growth (UO-31 renal) was 32.5%, the growth (TK-10 renal) was 53.9% and the growth (ACHN renal) was 39.7%. For the same compound, the growth (CAKI-1 renal) was 52.9%, the growth (A498 renal) was 57.6% and the growth (CCRF-CEM leukemia) was 45.7%.

Work on `CC(C)COC(C[N+](=O)[O-])C(Cl)(Cl)Cl` (centres undefined) yielded a growth (SK-MEL-2 melanoma) of 115%, a growth (EKVX NSCLC) of 97.2% and a growth (SN12C renal) of 105%. The growth (UO-31 renal) was 97.2%, the growth (TK-10 renal) was 105% and the growth (ACHN renal) was 107%. It also gave a growth (CAKI-1 renal) of 102%, a growth (A498 renal) of 84.6% and a growth (HL-60(TB) leukemia) of 93%. It also gave a growth (CCRF-CEM leukemia) of 113%.

For `COc1cc(NCCCN=C(N)N)c2ncccc2c1`, the growth (SK-MEL-2 melanoma) was 27.8%, the growth (EKVX NSCLC) was 70.6% and the growth (SN12C renal) was 2.57% (active). The growth (UO-31 renal) was 89.4%, the growth (TK-10 renal) was 80% and the growth (ACHN renal) was 100%. For the same compound, the growth (CAKI-1 renal) was 97.9%, the growth (A498 renal) was 73.6% and the growth (CCRF-CEM leukemia) was 95.8%.

`O=C(Nc1ccc(Br)cc1)c1cc(Br)cc(Br)c1O` was tested, and the growth (SK-MEL-2 melanoma) was -21.8% (active), the growth (EKVX NSCLC) was 10.7% and the growth (SN12C renal) was -2.01% (active). The growth (UO-31 renal) was 4.99% (active), the growth (TK-10 renal) was 14.6% and the growth (ACHN renal) was -19.5% (active). The growth (CAKI-1 renal) was -6.11% (active), the growth (A498 renal) was 32.2% and the growth (CCRF-CEM leukemia) was 13.5%.

Compound `CC[C@H](C)[C@H](NC(=O)[C@H]1CCCCN1C)C(=O)N(C)[C@H](C[C@@H](OC(C)=O)c1nc(C(=O)NC23CC(C(=O)OC)(C2)C3)cs1)C(C)C` has a growth (SK-MEL-2 melanoma) of 29.5%, a growth (EKVX NSCLC) of 34.3% and a growth (SN12C renal) of 32.7%. The growth (UO-31 renal) was 33.1%, the growth (TK-10 renal) was 15.7% and the growth (ACHN renal) was 11.6%. For the same compound, the growth (CAKI-1 renal) was 26.5%, the growth (A498 renal) was -7.99% (active) and the growth (HL-60(TB) leukemia) was -37.2% (active). The growth (CCRF-CEM leukemia) was 1.09% (active).

In the case of `O=C([O][Hg][CH2]C1OCCOC1[CH2][Hg][O]C(=O)c1ccccc1)c1ccccc1` (centres undefined), the growth (SK-MEL-2 melanoma) is reported as 95.4%, the growth (EKVX NSCLC) is reported as 123% and the growth (SN12C renal) is reported as 76.2%. For the same compound, the growth (UO-31 renal) was -94.8% (active), the growth (TK-10 renal) was -99.5% (active) and the growth (ACHN renal) was -99.5% (active). The growth (CAKI-1 renal) was -94.7% (active), the growth (A498 renal) was 132% and the growth (CCRF-CEM leukemia) was -15.8% (active).

For `CCC(C)(C)[C@H](NC(=O)[C@H]1CCCCN1C)C(=O)N(C)[C@H](C[C@@H](OC(C)=O)c1nc(C(=O)N[C@@H](Cc2ccccc2)C[C@H](C)C(=O)O)cs1)C(C)C`, the growth (SK-MEL-2 melanoma) was 21.9%, the growth (EKVX NSCLC) was 52.6% and the growth (SN12C renal) was 17.5%. For the same compound, the growth (UO-31 renal) was 32.9%, the growth (TK-10 renal) was 35.1% and the growth (ACHN renal) was 11.4%. For the same compound, the growth (CAKI-1 renal) was 29%, the growth (HL-60(TB) leukemia) was -8.72% (active) and the growth (CCRF-CEM leukemia) was 2.41% (active).

`CN[C@]1(c2ccccc2Cl)CCCC[C@H]1NCCCN1CCN(C)CC1` gave a growth (SK-MEL-2 melanoma) of 103%, a growth (EKVX NSCLC) of 92% and a growth (SN12C renal) of 97.4%. For the same compound, the growth (UO-31 renal) was 76.3%, the growth (TK-10 renal) was 96.4% and the growth (ACHN renal) was 108%. For the same compound, the growth (CAKI-1 renal) was 87.3%, the growth (HL-60(TB) leukemia) was 93.9% and the growth (CCRF-CEM leukemia) was 99.6%.

With `COc1cc(/C=N/C2=C(C#N)C(c3ccco3)c3c(c4cc(C)ccc4oc3=O)O2)cc(OC)c1OC` (centres undefined) the growth (SK-MEL-2 melanoma) was 94.1%, the growth (EKVX NSCLC) was 95.1% and the growth (SN12C renal) was 99.5%. The growth (UO-31 renal) was 67.9%, the growth (TK-10 renal) was 109% and the growth (ACHN renal) was 90.1%. The growth (CAKI-1 renal) was 85.8%, the growth (A498 renal) was 86.6% and the growth (CCRF-CEM leukemia) was 96.5%.

For `COc1cc2ncnc(Nc3ccc(F)c(Cl)c3)c2cc1OCC(=O)N1CCN(C)CC1`, the growth (SK-MEL-2 melanoma) was 94.4%, the growth (EKVX NSCLC) was 61.8% and the growth (SN12C renal) was 76.9%. For the same compound, the growth (UO-31 renal) was 55.9%, the growth (TK-10 renal) was 23.4% and the growth (ACHN renal) was 37.8%. The growth (CAKI-1 renal) was 44.1%, the growth (A498 renal) was 69.9% and the growth (CCRF-CEM leukemia) was 87%.

Work on `CS(=O)(=O)CCN1CC2CCCC(C2)C1` yielded a growth (SK-MEL-2 melanoma) of 105%, a growth (EKVX NSCLC) of 102% and a growth (SN12C renal) of 98.2%. It also gave a growth (UO-31 renal) of 96.9%, a growth (TK-10 renal) of 96.4% and a growth (ACHN renal) of 97.7%. For the same compound, the growth (CAKI-1 renal) was 97.1%, the growth (HL-60(TB) leukemia) was 81.4% and the growth (CCRF-CEM leukemia) was 97.2%.

With `CCCOC(=O)N[C@H]1CCc2c(Br)c(OC)c(OC)c(OC)c2-c2ccc(SC)c(=O)cc21` the growth (SK-MEL-2 melanoma) was 34.2%, the growth (EKVX NSCLC) was 40.3% and the growth (SN12C renal) was 14.1%. It also gave a growth (UO-31 renal) of 20.7%, a growth (TK-10 renal) of 43% and a growth (ACHN renal) of 27.6%. For the same compound, the growth (CAKI-1 renal) was 11.2%, the growth (HL-60(TB) leukemia) was -25.7% (active) and the growth (CCRF-CEM leukemia) was 5.05% (active).

`COC(=O)CCc1c[nH]c2ccc(N(CCCl)CCCl)cc12` was tested, and the growth (SK-MEL-2 melanoma) was 121%, the growth (EKVX NSCLC) was 96.6% and the growth (SN12C renal) was 36.6%. For the same compound, the growth (UO-31 renal) was 19.5%, the growth (TK-10 renal) was 90% and the growth (ACHN renal) was 12.6%. It also gave a growth (A498 renal) of 84.3% and a growth (HL-60(TB) leukemia) of 17.5%.

`CC1(C)N=C(N)N=C(N)N1c1ccc(CCCCc2ccc(Cl)c(S(=O)(=O)F)c2)c(Cl)c1` gave a growth (SK-MEL-2 melanoma) of 38.7%, a growth (EKVX NSCLC) of 45.3% and a growth (SN12C renal) of 24.6%. It also gave a growth (UO-31 renal) of 27.3%, a growth (TK-10 renal) of 41.7% and a growth (ACHN renal) of 28.2%. The growth (A498 renal) was 69.6%, the growth (HL-60(TB) leukemia) was -43.9% (active) and the growth (CCRF-CEM leukemia) was 3.5% (active).
